Most compounds without a hit are left out; they make up all but 19% or so of the library.
DT40 TDP1 CPT: growth inhibition of DT40 Tdp1-/-;hTDP1 cells with camptothecin (screen for TDP1 inhibitors). Potency, µM (doses to about 46.2 µM), without a hit: top-dose activity change, negative = growth inhibition, most hits filed as inhibitors. 12% of 420,000 active. chicken DT40 Tdp1-/-;hTDP1 cells + 20 nM CPT, ATP luminescence, 48 h. AID 686979; also: potency is read from the fitted curve at half-maximal effect; nearly all actives have a fitted effect of over 55% in size
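Chicken DT40 Tdp1-/- cells stably complemented with human TDP1 were seeded at 400 cells/well in medium containing 20 nM camptothecin, exposed to pin-transferred compounds, and grown at 37 °C for at least 48 hr. Viability was read as ATP luminescence.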
HT1080 IDH1KD tx: toxicity to HT-1080 IDH1 knockdown cells (counter line); HT-1080 IDH1 knockdown viability, ATP luminescence, 48 h; Potency, µM (titrated, usually from 46.1 µM), for the others: at the top dose activity, negative = toxicity, actives largely listed as cytotoxic; 2% of 360,000 active; AID 686971;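 also: potency is read from the fitted curve at half-maximal effect; 0% = DMSO wells and -100% = cell-free medium wells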
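CellTiter-Glo luminescence after 48 h compound exposure at 37 degrees C of IDH1-knockdown HT-1080 cells in 5% FBS RPMI. %Activity scaled between DMSO wells and cell-free media wells, with curves fitted and assigned curve classes.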
TDP1 cell noCPT: qHTS for Inhibitors of human tyrosyl-DNA phosphodiesterase 1 (TDP1): qHTS in cells in absence of CPT; DT40 Tdp1-/- hTDP1 cells, no CPT, ATP luminescence, 48 h; Potency, µM (series often up to 46.2 µM), for inactives: at the top dose activity change, negative = growth inhibition, usual class: inhibitors; 15% of 420,000 active; also: potency is read from the fitted curve at half-maximal effect; nearly all actives have a fitted effect of over 55% in size
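Chicken DT40 Tdp1-/- cells complemented with human TDP1, screened without camptothecin (DMSO vehicle only), 400 cells/well. Compounds pin-transferred, cells incubated at 37 °C for at least 48 hr. Growth read as ATP-dependent luminescence (CellTiter-Glo, 30 min at RT).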
IL1B secr inh: blocks inflammasome-driven IL-1 beta release. THP-1 LPS/ATP IL-1B secretion, AlphaLISA, 16 h; stronger effect = lower value. activity change, % at 57.5 µM. 4.7% of 360,000 active. AID 743279; in the data active = activity change below about -50%; inconclusive = mostly about -30% to -49%
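THP-1 cells pretreated 1 hr with compounds (up to 57.5 uM final), then stimulated with LPS (250 ng/mL final) plus ATP (1.25 mM final); secreted IL-1B measured by AlphaLISA after 16 hr, decreased signal indicating inhibition.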
HT1080-NT tox: kills 2HG-producing HT-1080-NT fibrosarcoma cells; HT-1080-NT fibrosarcoma viability, CellTiter-Glo ATP luminescence, 48 h; Potency, µM (highest dose often 46.1 µM), inactives show at the top dose activity, negative = less viability, actives largely listed as cytotoxic; 1.6% of 360,000 active; AID 686970;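 also: NT is the 2HG producing partner of a matched IDH1 knockdown line; potency is read from the fitted curve at half-maximal effect; 0% = DMSO-treated cells and -100% = media-only wells without cells; nearly all actives have a fitted effect of over 55% in size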
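A 48-hour cytotoxicity screen used HT-1080-NT cells plated 2 hours before compound delivery. ATP-based CellTiter-Glo luminescence measured viability, normalized to DMSO and no-cell controls.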
An asterisk follows results filed as active; i = inactive; ? = inconclusive; . = no result given; ! = repeats disagree. Unless noted, calls follow the shape of the dose curve; as a rule, active = well fitted curve in the direction sought with a large enough effect; inconclusive = small, poorly fitted or top-dose-only effect, or another doubt; inactive = no such curve, though single readings can be large; an effect the other way counts as inactive or inconclusive. Unless noted, % is scaled to controls: 0 for no effect and ±100 for the full control effect.

SMILES	DT40 TDP1 CPT	HT1080 IDH1KD tx	TDP1 cell noCPT	IL1B secr inh	HT1080-NT tox
Cc1cc(Br)cn2c(Cc3ccsc3)c(-c3ccc(F)cc3)nc12	-24%	-13%	15µM*	74	-19%
Cc1ccc(S(=O)(=O)N(C)C)cc1NC(=O)COC(=O)c1cccs1	-18%	4%	2%	-13	10%
COc1ccc(C(=O)N2CCN(c3ccc(C)cc3C)CC2)cc1OC	21µM*	-5%	26µM*	-17	-3%
CCCCOc1cccc(C(=O)N(Cc2ccc(Cl)cc2)C2CCS(=O)(=O)C2)c1 (stereo not drawn)	15µM*	.	?	.	.
CCOC(=O)c1[nH]c(C)c(C(=O)Nc2ccc(C)c(C)c2)c1C	?	-26%	?	-5	-14%
O=C(CCCN1C(=O)/C(=C/c2ccccc2)SC1=S)N1CCOCC1	?	-25%	?	-96*	-3%
C/C(=N\Nc1ccc2nncn2n1)c1ccccn1	2.3µM*	?	4.6µM*	89	?
Cn1c(/C(C#N)=C/c2ccc(O)cc2)nc2ccccc21	?	3%	-16%	-20	5%
N#Cc1ccc(C(=O)N2CCCCC2c2cc(C(=O)Nc3ccc4c(c3)OCO4)no2)cc1 (stereo not drawn)	?	24%	23µM*	-16	?
Cc1ccc(S(=O)(=O)N2C[C@H]3C(=O)C[C@@H](c4ccc(Cl)cc4)N(S(=O)(=O)c4ccc(C)cc4)[C@H]3C[C@H]2c2ccc(Cl)cc2)cc1	-10%	18%	-14%	7	8%
COc1ccc(NC(=S)N/N=C2\CC(C)(C)Oc3ccc(OC)cc32)cc1	5.8µM*	-21%	4.1µM*	-12	-11%
O=C1C(=O)c2ccccc2C(O)=C1c1ccccc1F	-24%	-9%	?	0	7%
O=C(NCc1csc(-c2cccs2)n1)Nc1ccc(F)cc1F	?	-2%	12µM*	-8	-10%
COCc1c(C(=O)NC2CCCCCC2)oc2ccccc12	?	4%	?	-26	4%
COc1cc(O)c(C)c(O)c1	-2%	.	5%	.	.
Cc1c(C(=O)Nc2nonc2-c2ccc(F)cc2)oc2ccc(F)cc12	?	21µM*	?	60	?
C=CCn1c(=O)/c(=C/c2ccc(O)cc2)s/c1=C(/C#N)c1nnc2n1CCCCC2	18µM*	18%	23µM*	?	2%
CC(OC(=O)c1ccco1)C(=O)Nc1nc(-c2ccccc2)cs1 (stereo not drawn)	?	0%	16µM*	20	0%
C=CCn1c(=O)/c(=C/c2ccc(Cl)cc2)s/c1=C(/C#N)c1nnc2n1CCCCC2	?	9%	?	-72*	0%
COc1ccc(C2Nc3ccccc3C(=O)N2Cc2ccccc2)cc1CSc1ccccn1 (stereo not drawn)	23µM*	6%	18µM*	.	0%
Cc1ccc2c(=O)c(C(=O)c3ccc(F)cc3)cn(CC(=O)NCCc3ccccc3)c2n1	-25%	.	-21%	.	.
CC(C)(C)c1ccc(NC(=S)NCc2cccnc2)cc1	?	1%	15µM*	18	4%
COC(=O)c1cn(CCOc2ccccc2OC)c2ccccc12	18µM*	-27%	15µM*	-4	-16%
CSc1ccc(NC(=O)Nc2ccccc2C(N)=O)cc1	13µM*	-5%	?	0	0%
COc1cc(OC)c(/C=N/NC(=O)COc2cccc3cccnc23)c(OC)c1	-22%	1%	-30%	-5	15%
SMILES	DT40 TDP1 CPT	HT1080 IDH1KD tx	TDP1 cell noCPT	IL1B secr inh	HT1080-NT tox
COc1cccc(N2CCN(C(=O)c3ccc(CS(=O)c4ccccc4C)o3)CC2)c1 (stereo not drawn)	0.52µM*	0.73µM*	0.58µM*	28	0.46µM*
Cc1cccc(NS(=O)(=O)c2ccc3c(c2)CCN3C(=O)CCC(=O)O)c1	-8%	4%	9%	37	7%
COc1ccc(C2NC(=O)NC3=C2CCc2ccccc23)cc1 (stereo not drawn)	?	18µM*	?	9	15µM*
COc1ccc(Cn2c(C(=O)O)c(CNC3CCCC3)c3ccc(C)cc32)cc1	12%	.	-21%	.	.
CC(C)(C)OC(=O)N[C@@H](CC(=O)OCc1ccccc1)C(=O)O	?	20%	?	-2	7%
CCc1nc2nc(C)cc(Nc3cc(C)ccc3C)n2n1	?	.	18µM*	.	.
CCCS(=O)(=O)NC(=O)C1(C)CCCN(C(=O)c2ccc(C(=O)OC)cc2)C1 (stereo not drawn)	-3%	8%	-2%	0	?
CC(=O)N1CCCN(Cc2cn(-c3ccc(C)cc3)nc2-c2ccc(F)cc2)CC1	?	-4%	18µM*	-78*	-13%
Nc1cc(C(=O)N2CCN(c3cccc(Cl)c3)CC2)ccc1N1CC2CC(C1)c1cccc(=O)n1C2 (stereo not drawn)	?	-20%	?	-7	-12%
C=CCn1c(=O)c2ccc(C(=O)NCc3ccccc3)cc2n(Cc2cccc(Cl)c2)c1=O	?	-2%	13µM*	-13	-3%
CCOc1cc(C#N)c(NC(=O)c2cccc(S(=O)(=O)N3CCOCC3)c2)cc1OCC	-3%	.	?	.	.
CCc1ccc(C(=O)NCc2ccc(Cl)cc2Cl)cc1	2%	2%	-5%	-52*	5%
CC1(C)CC(=O)C(C2(O)C(=O)Nc3ccccc32)CO1 (stereo not drawn)	19%	-1%	-11%	6	-3%
Cc1nc2ccc(NS(=O)(=O)c3ccccc3Cl)cc2s1	?	-12%	?	17	-3%
CCCCC(=O)OC1=C(C(=O)c2ccccc2)N(CCC)S(=O)(=O)c2ccccc21	3.3µM*	.	2.9µM*	.	.
COc1ccc(C(C[N+](=O)[O-])c2c(-c3ccccc3)cc3ccccn23)cc1 (stereo not drawn)	23µM*	-2%	18µM*	-20	-28%
O=C(Cc1ccccc1)Nc1ccc(-c2nnc(-c3ccco3)o2)cc1	-20%	?	-7%	4	?
Cc1ccc(C(=O)N2CC=C(c3ccccc3)CC2)o1	?	18%	?	-21	16%
Cc1cccc(NC(=O)C23CCC(C)(C2Br)C3(C)C)c1 (stereo not drawn)	-14%	-22%	?	18	-14%
CCc1ccc(OCC(=O)NC(NC(=S)Nc2ccc(Cl)cc2)C(Cl)(Cl)Cl)cc1 (stereo not drawn)	15µM*	?	13µM*	-20	?
COc1ccc(N2C(=O)CSC2c2ccccc2[N+](=O)[O-])cc1 (stereo not drawn)	5%	2%	0%	14	10%
CCOc1ccccc1C(=O)Nc1ccc2c(c1)C(=O)NC2=O	12%	14%	9%	9	15%
CC(=O)Nc1ccccc1-c1nc2ccccc2n(CC(=O)c2ccc(C)c(C)c2)c1=O	21µM*	.	?	.	.
COc1ccc(NC(=O)Cn2c(C)c3cnn(-c4ccccc4)c(=O)c3c2C)c(OC)c1	-18%	.	-18%	.	.
